# “And” between values parts separate entries of the source, which are not always exact repeats. Identical values can stand only once.
# Target: C-X-C chemokine receptor type 6 (Homo sapiens) (UniProt O00574)
# Assay: antagonism of CXCR6 versus CXCR5 signaling – cell-based, CHO-K1 PathHunter beta-arrestin, luminescence, set 4, selectivity assay for CXCR6 antagonist project, profiling panel (AID 651919)
# Settings: run 2, at 79 µM (top of the series)
# C-X-C chemokine receptor type 6 (Homo sapiens), sequence (O00574 whole entry, looked up): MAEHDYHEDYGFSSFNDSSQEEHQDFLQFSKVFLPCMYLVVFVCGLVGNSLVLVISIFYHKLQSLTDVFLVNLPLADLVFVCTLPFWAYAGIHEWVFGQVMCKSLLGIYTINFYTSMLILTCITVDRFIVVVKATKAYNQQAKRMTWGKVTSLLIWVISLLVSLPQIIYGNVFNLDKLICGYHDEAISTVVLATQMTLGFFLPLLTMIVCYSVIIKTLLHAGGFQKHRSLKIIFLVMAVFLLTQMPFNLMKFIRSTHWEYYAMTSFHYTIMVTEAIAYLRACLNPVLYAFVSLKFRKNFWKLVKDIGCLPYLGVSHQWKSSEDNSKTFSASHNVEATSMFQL
row,SMILES,inhibition
1,COc1cccc(C(=O)NC2CC3CCCC(C2)N3CC(=O)Nc2ccc(C)cc2)c1 (centres undefined),3.25%
2,COc1cc(C(=O)NC2CC3CCCC(C2)N3CC(=O)Nc2ccc(Cl)cc2)cc(OC)c1OC (centres undefined),90.4%
3,COc1cc(OC)cc(C(=O)NC2CC3CCCC(C2)N3CC(=O)Nc2ccc(C)cc2)c1 (centres undefined),55.4%
4,COc1cc(OC)cc(C(=O)NC2CC3CCCC(C2)N3CC(=O)Nc2ccccc2)c1 (centres undefined),3.13%
5,COc1cc(C(=O)NC2CC3CCCC(C2)N3CC(=O)Nc2ccc(F)cc2)cc(OC)c1OC (centres undefined),81.3%
6,O=C(CN1C2CCCC1CC(NC(=O)c1ccc3c(c1)OCO3)C2)Nc1ccc(F)cc1 (centres undefined),-2.79%
7,COc1ccc(NC(=O)CN2C3CCCC2CC(NC(=O)c2ccc4c(c2)OCO4)C3)cc1 (centres undefined),4.54%
8,Cc1ccc(NC(=O)CN2C3CCCC2CC(NC(=O)c2ccc4c(c2)OCO4)C3)cc1 (centres undefined),5.62%
9,COc1ccc(NC(=O)CN2C3CCCC2CC(NC(=O)c2cc(OC)c(OC)c(OC)c2)C3)cc1 (centres undefined),61.4%
10,COc1ccc(NC(=O)CN2C3CCCC2CC(NC(=O)c2cccc(OC)c2)C3)cc1 (centres undefined),-0.0157%
11,COc1ccc(NC(=O)CN2C3CCCC2CC(NC(=O)c2ccc(OC)c(OC)c2)C3)cc1 (centres undefined),-3.76%
12,COc1cccc(C(=O)NC2CC3CCCC(C2)N3CC(=O)Nc2ccc(Cl)cc2)c1 (centres undefined),-8.76%
13,COc1ccc(C(=O)NC2CC3CCCC(C2)N3CC(=O)Nc2ccccc2)cc1OC (centres undefined),30.3%
14,COc1cc(C(=O)NC2CC3CCCC(C2)N3CC(=O)Nc2ccccc2)cc(OC)c1OC (centres undefined),94% and 90.4%
15,COc1cc(C(=O)NC2CC3CCCC(C2)N3CC(=O)Nc2ccccc2Cl)cc(OC)c1OC (centres undefined),100% and 99.1%
16,COc1cc(C(=O)NC2CC3CCCC(C2)N3CC(=O)Nc2ccc(C)cc2)cc(OC)c1OC (centres undefined),77.6%
17,COc1cccc(C(=O)NC2CC3CCCC(C2)N3CC(=O)Nc2ccccc2)c1 (centres undefined),8.64%

row,SMILES,inhibition
1,COc1cc(OC)cc(C(=O)NC2CC3CCCC(C2)N3CC(=O)Nc2ccc(F)cc2)c1 (centres undefined),-4.2%
2,COc1ccc(NC(=O)CN2C3CCCC2CC(NC(=O)c2cc(OC)cc(OC)c2)C3)cc1 (centres undefined),-0.62%
3,COc1ccc(C(=O)NC2CC3CCCC(C2)N3CC(=O)Nc2ccc(Cl)cc2)cc1 (centres undefined),-10.3%
4,O=C(CN1C2CCCC1CC(NC(=O)c1ccc3c(c1)OCO3)C2)Nc1ccccc1 (centres undefined),5.06%
5,COc1cccc(C(=O)NC2CC3CCCC(C2)N3CC(=O)Nc2ccc(F)cc2)c1 (centres undefined),2.48%
6,COc1ccc(C(=O)NC2CC3CCCC(C2)N3CC(=O)Nc2ccc(F)cc2)cc1 (centres undefined),-0.539%
7,O=C(CN1C2CCCC1CC(NC(=O)c1ccccc1)C2)Nc1ccccc1 (centres undefined),7.76%
8,COc1ccc(C(=O)NC2CC3CCCC(C2)N3CC(=O)Nc2ccc(F)cc2)cc1OC (centres undefined),29.3%
9,O=C(CN1C2CCCC1CC(NC(=O)c1ccc3c(c1)OCO3)C2)Nc1ccc(Cl)cc1 (centres undefined),-3.16%
10,COc1ccc(C(=O)NC2CC3CCCC(C2)N3CC(=O)Nc2ccccc2)cc1 (centres undefined),8.56%
11,COc1ccc(C(=O)NC2CC3CCCC(C2)N3CC(=O)Nc2ccc(C)cc2)cc1 (centres undefined),6.15%
12,COc1ccc(C(=O)NC2CC3CCCC(C2)N3CC(=O)Nc2ccc(C)cc2)cc1OC (centres undefined),4.86%
13,COc1cc(OC)cc(C(=O)NC2CC3CCCC(C2)N3CC(=O)Nc2ccc(Cl)cc2)c1 (centres undefined),-8.8%
14,COc1ccc(CN2C3CCCC2CC(NC(=O)c2cc(OC)c(OC)c(OC)c2)C3)cc1 (centres undefined),56.8%
15,COc1ccc(NC(=O)CN2C3CCCC2CC(NC(=O)c2ccc(OC)cc2)C3)cc1 (centres undefined),4.54%
16,COc1ccc(C(=O)NC2CC3CCCC(C2)N3CC(=O)Nc2ccc(Cl)cc2)cc1OC (centres undefined),14.6%
17,COc1ccccc1NC(=O)CN1C2CCCC1CC(NC(=O)c1cc(OC)c(OC)c(OC)c1)C2 (centres undefined),98.2%

# Source: PubChem BioAssay AID651919 (Sanford-Burnham Center for Chemical Genomics, 2012)
